This is a sample that favours compounds with a hit; in the whole collection about 19% have one here.
IL1B secr inh – inhibitors of inflammasome signaling (IL-1 beta secretion); actives 4.7% (n = 360,000); THP-1 LPS/ATP IL-1B secretion, AlphaLISA, 16 h; hits give low values; activity change, % at 57.5 µM; in the data active = activity change below about -50%; inconclusive = mostly about -30% to -49%; note: % is set by controls: 0 for no effect and ±100 for the full control effect
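THP-1 cells pretreated 1 hr with compounds (up to 57.5 uM final), then stimulated with LPS (250 ng/mL final) plus ATP (1.25 mM final); secreted IL-1B measured by AlphaLISA after 16 hr, decreased signal indicating inhibition.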
TDP1 cell noCPT – qHTS for Inhibitors of human tyrosyl-DNA phosphodiesterase 1 (TDP1): qHTS in cells in absence of CPT; DT40 Tdp1-/- hTDP1 cells, no CPT, ATP luminescence, 48 h; Potency, µM (doses to about 46.2 µM), for inactives: at the top dose activity change, negative = growth inhibition, usual class: inhibitors; actives 15% (n = 420,000); note: potency is the fitted concentration of half-maximal effect; % is set by controls: 0 for no effect and ±100 for the full control effect; nearly all actives have a fitted effect of over 55% in size
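Compound effects on proliferation are scored in DT40 Tdp1-/-;hTDP1 cells in the absence of CPT. ATP levels (CellTiter-Glo luminescence) are recorded after a ≥48 hr, 37 °C incubation.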
ASM inhibitor – inhibitors of human secretory acid sphingomyelinase; P17405; AID 504937; placental ASM, HMU-PC fluorogenic substrate, 60 min; Potency, µM (doses to about 57.5 µM), without a hit: at the top dose activity change, negative = inhibition, actives largely listed as inhibitors; actives 0.006% (n = 340,000); note: potency is the fitted concentration of half-maximal effect
Target sequence (P17405 47-631 limits assumed): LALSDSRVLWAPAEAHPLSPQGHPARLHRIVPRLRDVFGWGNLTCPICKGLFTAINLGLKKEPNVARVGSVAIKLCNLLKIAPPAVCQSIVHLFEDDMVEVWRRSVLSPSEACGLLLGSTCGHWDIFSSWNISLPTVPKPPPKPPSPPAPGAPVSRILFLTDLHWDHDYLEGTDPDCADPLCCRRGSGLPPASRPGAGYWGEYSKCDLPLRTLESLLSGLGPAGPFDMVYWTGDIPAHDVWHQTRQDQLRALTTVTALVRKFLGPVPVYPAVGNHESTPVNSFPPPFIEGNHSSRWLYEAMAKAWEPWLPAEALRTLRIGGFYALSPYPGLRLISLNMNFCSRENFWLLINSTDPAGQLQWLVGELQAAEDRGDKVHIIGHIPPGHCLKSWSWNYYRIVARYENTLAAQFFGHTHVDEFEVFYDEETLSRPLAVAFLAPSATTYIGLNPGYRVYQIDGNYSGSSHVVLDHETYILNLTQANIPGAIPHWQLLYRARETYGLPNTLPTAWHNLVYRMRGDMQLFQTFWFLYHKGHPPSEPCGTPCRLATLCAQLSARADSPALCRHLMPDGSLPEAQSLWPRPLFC
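qHTS format. ASM enzyme prepared from human placenta hydrolyses the fluorogenic substrate HMU-PC0 (9 uM final) over 60 min at 37 °C after a 10 min compound preincubation.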
HepG2 viability – kills HepG2 cells in TGF-b inhibitor counter-screen | HepG2 CAGA-GFP viability, ATP luminescence, 18 h | Potency, µM (series often up to 46.1 µM), for the others: top-dose activity change, negative = cytotoxicity, actives largely listed as cytotoxic | actives 0.76% (n = 410,000); note: potency is the fitted concentration of half-maximal effect
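CellTiter-Glo luminescence gave cytotoxicity after 18 hours at 37 degrees C. The cells were HepG2 CAGA-GFP in 1% FBS DMEM, stimulated with 500 pg/mL TGF-beta after compound addition. %Activity was normalised to no-cell wells (complete cell-killing) and DMSO (no toxicity), and curves were fitted and classified.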
TGFb SMAD3 inh – inhibitors of TGF-b signaling. HepG2 CAGA-GFP TGF-b/SMAD3 reporter, GFP fluorescence, 18 h; TGF-beta stimulated, 500 pg/mL final. Potency, µM (doses to about 46.1 µM), inactives show at the top dose activity, negative = inhibition, usual class: inhibitors. actives 1.2% (n = 410,000). AID 588855; note: potency is the fitted concentration of half-maximal effect; % is set by controls: 0 for no effect and ±100 for the full control effect; nearly all actives have a fitted effect of over 65% in size
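HEPG2 CAGA-GFP reporter cells (1000/well, DMEM with 1% FBS) received compounds, then recombinant TGF-beta at 500 pg/mL final for 18 hours at 37 degrees C. Per-cell GFP summed per well was normalised to unstimulated and stimulated DMSO controls before curve fitting.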
DT40 TDP1 CPT – DT40-hTDP1 cell growth loss with CPT; actives 12% (n = 420,000); AID 686979; chicken DT40 Tdp1-/-;hTDP1 cells + 20 nM CPT, ATP luminescence, 48 h; Potency, µM (top dose mostly 46.2 µM), without a hit: top-dose activity change, negative = growth inhibition, most hits filed as inhibitors; note: potency is the fitted concentration of half-maximal effect; % is set by controls: 0 for no effect and ±100 for the full control effect; nearly all actives have a fitted effect of over 55% in size
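Chicken DT40 Tdp1-/- cells complemented with human TDP1, 400 cells/well, exposed to compounds plus 20 nM camptothecin for at least 48 h at 37 C; viability read as ATP content by CellTiter-Glo luminescence.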
Starred values were filed as active, the others as inactive; [ ] = dose if it differs, or a comment. Unless noted, calls come from the whole dose curve; as a rule, active = well fitted curve in the direction sought with a large enough effect; inconclusive = small, poorly fitted or top-dose-only effect, or another doubt; inactive = no such curve, though single readings can be large; an effect the other way counts as inactive or inconclusive.

Screening Cc1ccc(-c2csc3nc(-c4ccncc4)[nH]c(=O)c23)cc1 returned IL1B secr inh -7.5, TDP1 cell noCPT 2.59µM*, ASM inhibitor 24.9%, HepG2 viability -41.0%, TGFb SMAD3 inh -10.8% and DT40 TDP1 CPT 4.11µM*.
COc1ccc(C2CC(O)(c3ccccc3)Oc3cc(C)c(Cl)c(C)c32)cc1 (stereo unspecified) was read as HepG2 viability -39.2% and TGFb SMAD3 inh inconclusive.
`O=C(CCNC(=O)c1ccc(Cl)cc1)Nc1cccc(S(=O)(=O)N2CCCCC2)c1` gave IL1B secr inh -13.2, TDP1 cell noCPT 23.1µM*, ASM inhibitor -6.6%, HepG2 viability 5.0%, TGFb SMAD3 inh -7.4% and DT40 TDP1 CPT 18.4µM*.
`CCCCNc1c(-c2ccc(SC(C)CC)c(OC)c2)nc2ccc(C)cn12` (stereo unspecified) gave IL1B secr inh -92.9*, TDP1 cell noCPT 6.51µM*, ASM inhibitor inactive, HepG2 viability 20µM*, TGFb SMAD3 inh inconclusive and DT40 TDP1 CPT 5.8µM*.
Screening CCCCC[C@H]1CN(Cc2ccccc2)C(=O)[C@@H]1CC(=O)NCc1ccc(OC)cc1 returned IL1B secr inh -20.3, TDP1 cell noCPT 16.4µM*, ASM inhibitor -1.5%, HepG2 viability -3.0%, TGFb SMAD3 inh 10µM* and DT40 TDP1 CPT 20.6µM*.
For CC(C)c1c(C(=O)N2CCN(CCO)CC2)cnn1-c1nccc(-c2cccs2)n1 the results were TDP1 cell noCPT -14.1% and DT40 TDP1 CPT 25.6%[9.04 µM].
`CC(C)c1ccc(NC(=O)Nc2nc(C(N)C(C)C)cs2)cc1` (stereo unspecified) gave IL1B secr inh -63.3*, TDP1 cell noCPT 16.4µM*, HepG2 viability -101.3%, TGFb SMAD3 inh inconclusive and DT40 TDP1 CPT 14.6µM*.
C(=N\Nc1nc(-c2ccccn2)nc2ccccc12)/c1ccccc1 was read as HepG2 viability -35.4% and TGFb SMAD3 inh 1.78µM*.
Screening COC(=O)[C@]1(C)CCC[C@@]2(C)C3CC[C@]4(OC(C)=O)C[C@@]3(CCC21)CC4=O (stereo partly specified) returned IL1B secr inh 23.8, TDP1 cell noCPT inconclusive, ASM inhibitor -8.0%, HepG2 viability -23.8%, TGFb SMAD3 inh -16.1% and DT40 TDP1 CPT 20.6µM*.
For OC(CNC1Cc2ccccc2C1)c1ccccc1 (stereo unspecified) the results were IL1B secr inh -4.3, TDP1 cell noCPT -18.6%, ASM inhibitor 12.7%, HepG2 viability -15.3%, TGFb SMAD3 inh 1.8% and DT40 TDP1 CPT 0.0%.
`CCOC(=O)C1=C(COC(=O)CCC(=O)c2ccc(C)cc2)NC(=O)NC1C` (stereo unspecified) gave IL1B secr inh 1.5, TDP1 cell noCPT 1.3%, ASM inhibitor 1.0%, HepG2 viability 18.9%, TGFb SMAD3 inh 24.9% and DT40 TDP1 CPT -23.1%.
`COc1cc(/C=N/NC(=O)c2cc(-c3cccc(Br)c3)nc3ccccc23)cc(OC)c1O` gave IL1B secr inh 44.3, TDP1 cell noCPT inconclusive, ASM inhibitor inconclusive, HepG2 viability -15.7%, TGFb SMAD3 inh inconclusive and DT40 TDP1 CPT 20.6µM*.
`Cc1ccccc1-c1nc(-c2ccc(NC(=O)c3ccc(Br)o3)cc2)no1` gave IL1B secr inh 5.6, TDP1 cell noCPT inconclusive, ASM inhibitor -9.2%, HepG2 viability -25.7%, TGFb SMAD3 inh -0.4% and DT40 TDP1 CPT 15.8µM*.
`Cc1ccc(CNC(=O)c2ccc(Cn3c(SCc4ccc(F)cc4)nc4cccnc43)cc2)o1` gave TDP1 cell noCPT inconclusive, HepG2 viability -18.8%, TGFb SMAD3 inh inconclusive and DT40 TDP1 CPT inconclusive.
Cn1c(=O)c2c(nc(NCc3ccc4c(c3)OCO4)n2C)n(C)c1=O was read as IL1B secr inh 10.7, TDP1 cell noCPT -26.0%, ASM inhibitor -0.9%, HepG2 viability 7.6%, TGFb SMAD3 inh 5.1% and DT40 TDP1 CPT inconclusive.
CCCCn1c(N)c(N(CCOC)C(=O)c2ccc(S(=O)(=O)N(CC)c3ccccc3)cc2)c(=O)[nH]c1=O was read as IL1B secr inh 7.6, TDP1 cell noCPT -4.7%, HepG2 viability -1.1%, TGFb SMAD3 inh inconclusive and DT40 TDP1 CPT -23.2%.
Screening CCc1sc(C(=O)NCCc2ccc(S(N)(=O)=O)cc2)cc1C returned IL1B secr inh -1.5, TDP1 cell noCPT 2.1%, ASM inhibitor -3.5%, HepG2 viability -8.2%, TGFb SMAD3 inh 2.3% and DT40 TDP1 CPT -4.6%.
For O=C(CNC(=O)c1cccs1)N/N=C/c1ccccc1[N+](=O)[O-] the results were IL1B secr inh -2.7, TDP1 cell noCPT -15.8%, ASM inhibitor -0.6%, HepG2 viability -2.2%, TGFb SMAD3 inh -1.0% and DT40 TDP1 CPT 20.9%.
`CC(C)(Oc1ccc(Cl)cc1)C(=O)NCCN1C(=O)S/C(=C/c2cccnc2)C1=O` gave IL1B secr inh -90.9*, TDP1 cell noCPT inconclusive, ASM inhibitor -10.7%, HepG2 viability -20.7%, TGFb SMAD3 inh 7.8% and DT40 TDP1 CPT inconclusive.
For Cc1ccc(NC(=O)CN(C)C(=O)c2cc3c(s2)CCCCC3)cc1 the results were IL1B secr inh 0.0, TDP1 cell noCPT -18.9%, ASM inhibitor -8.4%, HepG2 viability -19.0%, TGFb SMAD3 inh -18.6% and DT40 TDP1 CPT -11.4%.
`C/C(=N\NC(N)=O)c1c(F)cccc1F` gave IL1B secr inh 3.8, TDP1 cell noCPT -7.7%, ASM inhibitor 3.5%, HepG2 viability 12.2%, TGFb SMAD3 inh -0.5% and DT40 TDP1 CPT 15.3%.

Screening results deposited in PubChem by National Center for Advancing Translational Sciences (NCATS).
